Source: PubChem BioAssay AID2284371 (EPA ToxCast)
Records with an inconclusive call do not appear. The source made the active and inactive calls. The calls were made as follows: active = hit-call score of the fitted dose curve at least 0.9, where 1 is the maximum; inconclusive = response in the unintended direction; inactive = score below 0.9.

experiment: ATG_M_61_EcoTox2: Attagene TRANS-FACTORIAL EcoTox-2 HepG2 Assay for M61 Transcription Factor (Internal Marker)
Procedure: ATG_EcoTox2 is a cell-based, multiplexed assay created by modifying the existing Attagene TRANS-FACTORIAL system to include a panel of nuclear receptors from some or all the following species: human (Homo sapiens), african clawed frog (Xenopus laevis), rainbow trout (Oncorhynchus mykiss), japanese medaka (Oryzias latipes), and zebrafish (Danio rerio). The ECOTOX2-FACTORIAL format uses HepG2, a human liver cell line, with measurements taken at 24 hours after chemical dosing in a 24-well plate. ATG_M_61_EcoTox2 is one of 29 assay components calculated in the ATG_EcoTox2 assay. It is designed to make measurements of mRNA induction, a form of inducible reporter, as detected with fluorescence intensity signals by Reverse transcription polymerase chain reaction (RT-PCR) and Capillary electrophoresis technology.The assay endpoint ATG_M_61_EcoTox2 was analyzed in the positive analysis fitting direction relative to DMSO as the negative control and baseline of activity. Using a type of inducible reporter, measures of mRNA for gain-of-signal activity can be used to understand the background control at the transcription factor-level as they relate to the gene. Furthermore, this assay endpoint can be referred to as a secondary readout, because this assay has produced multiple assay endpoints where this one serves a background control function. To generalize the intended target to other relatable targets, this assay endpoint is annotated to the background measurement intended target family, where the subfamily is internal marker.
Human liver HepG2 cells are transiently transfected with multiple reporter transcription units (MRTUs) in 6-well plates using FuGene 6 reagent (Roche; 3 ml FuGene/1 mg DNA). The MRTU constructs are regulated by a cis-regulating element (promoter). Each RTU expresses a GAL4-UAS that regulates the transcription of a nearby target reporter gene sequence. A major difference between the CIS and TRANS system is that in CIS activities of endogenous TFs are measured, whereas the TRANS assay evaluates changes in activities of exogenous, chimeric NR-Gal4 proteins. […] At the end of 24 hour incubation, total RNA was isolated using TriZol reagent (Invitrogen). The isolated RNA is then reverse-transcribed using oligo(dT) primer and Mo-MLV reverse transcriptase (Invitrogen) with DNAse I (Ambion) treatment for 30 min. The one-tenth of the produced cDNA was amplified by PCR using Taq DNA polymerase (Invitrogen) and two reporter sequence-specific primers. The PCR products were fluorescently labeled by primer extension with 6-arboxyfluorescein (6-FAM) 5'-labeled reporter sequence-specific primer (2 min at 95 C, 20 s at 68 C and 10 min at 72 C) and these products were digested with 5U of HpaI (New England Biolabs) for 2h at 37 C. The fragments were purified using Qiaquick PCR columns (Qiagen), analyzed on an ABI 3130xL genetic analyzer (Applied Biosystems) with peak positions identified by using a set of X-rhodamine (ROX)-labeled MapMarker1000 molecular weight standards (BioVentures). The raw capillary electrophoresis data was processed using Attagraph software (Attagene).

Compound | outcome
Cc1cccc(Nc2cc(Cl)nc(SCC(=O)O)n2)c1C | inactive
Cc1nc(-c2ccc(C(F)(F)F)cc2)sc1C(=O)NCc1ccc(OC(C)(C)C(=O)O)cc1 | inactive
CC(c1cc2ccccc2s1)N(O)C(N)=O (stereo unspecified) | inactive
C=C(c1ccc(C(=O)O)cc1)c1cc2c(cc1C)C(C)(C)CCC2(C)C | inactive
Cc1c(C)c2c(c(C)c1O)CCC(C)(COc1ccc(CC3SC(=O)NC3=O)cc1)O2 (stereo unspecified) | inactive
CC(C)OC(=O)C(C)(C)Oc1ccc(C(=O)c2ccc(Cl)cc2)cc1 | inactive
CN(CCOc1ccc(CC2SC(=O)NC2=O)cc1)c1ccccn1 (stereo unspecified) | inactive
CC(C)(Oc1ccc(Cl)cc1)C(=O)O | inactive
C[C@]12C=CC(=O)C=C1CC[C@@H]1[C@@H]2C(=O)C[C@@]2(C)[C@H]1CC[C@]2(O)C(=O)CO | inactive
CC(C)(Oc1ccc(C2CC2(Cl)Cl)cc1)C(=O)O (stereo unspecified) | inactive
CC(C)(Oc1ccc(CCNC(=O)c2ccc(Cl)cc2)cc1)C(=O)O | inactive
